In PubChem BioAssay (NCATS):
Values joined by “and” are separate entries in the source; they are usually repeats but may differ in a detail not shown here. Equal values may be shown once. Inconclusive results are not listed. Active and inactive are the calls of the source. The call rests on the fitted dose curve; in most records, active means well fitted cell-killing curve with a large enough effect in the repeat runs; inconclusive means weak or mixed curves; inactive means flat fitted curve, though single readings scatter.
On the % scale 0 is the no-effect control and ±100 the full control effect.

Experiment: qHTS assay for small molecule agonists of the antioxidant response element (ARE) signaling pathway measured by Nrf2-dependant transcriptional activity - cell viability counter screen (AID 720653)
Details: ARE-bla HepG2 viability, CellTiter-Glo ATP luminescence, 16 h; max response: hits give low values
Summary of the method: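 Cytotoxicity counter screen: intracellular ATP quantified by CellTiter-Glo luminescence in the same ARE-bla HepG2 plates, after 16 h compound exposure and a 2 h beta-lactamase substrate step.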
For CCCN(CCC)C(=O)SCC, the max response was -4.11% (inactive) and 2.96% (inactive). For COc1ccc2nc(N)sc2c1, the max response was -11.5% (inactive) and -7.03% (inactive). For ClCCCl, the max response was 20.3% (inactive) and 6% (inactive) and -12.9% (inactive). With CCC(O)OC(O)CC (configuration not stated) the max response was 1.91% (inactive) [middle of 4 runs]. In the case of C=Cc1ccccc1Cl, the max response is reported as -2.6% (inactive). In the case of c1ccc2c(c1)c1cccc3ccc4cccc2c4c31, the max response is reported as -0.0817% (inactive) and -5.96% (inactive). For Cc1cccc([N+](=O)[O-])c1C, the max response was 4.89% (inactive) and -2.35% (inactive). In the case of CCCCCCCCO, the max response is reported as -1.13% (inactive) and 11.2% (inactive) and -1.97% (inactive). With CC(C)=CCCC(C)CCO (configuration not stated) the max response was -2.24% (inactive) and -1.77% (inactive). In the case of O=[N+]([O-])c1cccc(Cl)c1Cl, the max response is reported as 3.32% (inactive) and 9.85% (inactive). For CCO[Si](CCCN)(OCC)OCC, the max response was -1.9% (inactive) and -14% (inactive). With Clc1cc(Cl)c(Cl)cc1Cl the max response was 2.91% (inactive) and 4.61% (inactive). In the case of CCO, the max response is reported as 7% (inactive). For C=CC(=O)OCCOCCOCCOCCOC(=O)C=C, the max response was -13% (inactive). For Clc1cc(Cl)c(Cl)c(Cl)c1Cl, the max response was -0.0319% (inactive) and -1.01% (inactive). For CCCCC(CC)CN (configuration not stated), the max response was -5.16% (inactive) and -12.4% (inactive). For O=NO, the max response was -5.36% (inactive) and 6.29% (inactive).
